Test results published in PubChem BioAssay AID2289 (National Center for Advancing Translational Sciences (NCATS), 2010).
Screen size: about 340,000 compounds; about 3,300 (0.97%) were called active. Inconclusive results (about 9%) are left out. The call rests on the fitted dose curve; in most records, active means well fitted inhibition curve with a large enough effect; inconclusive means small, poorly fitted or top-dose-only effect, or effect the other way; inactive means flat fitted curve, though single readings scatter. This is one part of the list.

assay: qHTS Assay for Modulators of miRNAs and/or Inhibitors of miR-21; settings: HeLa miR-21-FLuc reporter, luciferase luminescence, 48 h; actives lower the signal; further: nearly all actives have a fitted effect of over 55% in size
In short: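 Using DMEM plus 10% FBS, HeLa miR-21-FLuc cells are incubated with test compounds (final up to about 40uM) for 48 hours; firefly luciferase signal is then imaged following reagent-mediated lysis.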
Potency means the concentration at half of the fitted maximal effect.

Potency, active:
Cc1ccc(SCCC(=O)N2CCC(C)CC2)cc1 7.36 µM
CN(C)c1ccc(/C=C2\CCCc3c2nc2ccccc2c3C(=O)O)cc1 4.65 µM
O=C(O)c1c2c(nc3ccccc13)/C(=C/c1ccc(OC(F)F)cc1)CCC2 14.7 µM
Cc1ccc2oc(-c3ccc(NC(=O)c4cccc(F)c4)c(C)c3)nc2c1 7.36 µM
Cc1ccc2oc(-c3ccc(C)c(NC(=O)c4ccc(-c5ccccc5[N+](=O)[O-])o4)c3)nc2c1 8.26 µM
Cc1cc2nc(-c3ccc(NC(=O)C(C)C)cc3)oc2cc1C 0.369 µM
Cc1ccc2oc(-c3ccc(Cl)c(NC(=O)c4cc5ccccc5o4)c3)nc2c1 5.85 µM
Cc1cc2nc(-c3ccc(NC(=O)c4cc5ccccc5o4)cc3)oc2cc1C 8.26 µM
C/C(=N\NC(=O)c1ccoc1C)c1cccc2ccccc12 7.36 µM
C/C(=N\NC(=O)c1ccoc1C)c1ccccc1 1.85 µM
CCc1ccc(C(=O)N/N=C/c2cccc3ccccc23)nc1 8.26 µM
Cc1ccc(NC(=O)c2ccoc2C)cc1C 4.14 µM
C/C(CC(=O)NC(C)(C)C)=N\NC(=O)c1ccco1 6.56 µM
Cc1occc1C(=O)N/N=C/c1cnn(C)c1C 13.1 µM
C/C(=N\NC(=O)c1ccco1)c1ccc(-c2ccccc2)cc1 2.93 µM
Cc1occc1C(=O)NNC(=S)Nc1ccccc1C(F)(F)F 8.26 µM
C/C(=N/NC(=O)c1ccoc1C)c1ccc(N2CCOCC2)cc1 0.927 µM
Cc1occc1C(=O)NNC(=O)c1ccccc1C(=O)O 1.17 µM
Cc1occc1C(=O)N/N=C/c1cccc2ccccc12 2.07 µM
O=[N+]([O-])c1ccccc1-c1cc(-c2ccccc2O)n[nH]1 2.07 µM
c1nc(NCCN2CCOCC2)c2c3c(sc2n1)CCCCC3 16.5 µM
Cc1ccc(O)c(NC(=O)c2cc(-c3cccs3)on2)c1 4.65 µM
O=C(Nc1cc(Cl)ccc1O)c1cc(-c2ccco2)on1 16.5 µM
Cc1ccc(O)c(NC(=O)c2cc(-c3ccccc3)on2)c1 2.61 µM
Cc1ccc(O)c(NC(=O)c2cc(-c3ccco3)on2)c1 13.1 µM
Cc1cc(NCc2ccccn2)ccc1Br 9.27 µM
COc1ccc(-c2nc(C#N)c(NCc3ccc(C)cc3)o2)cc1OC 7.36 µM
CC(C)(C)c1ccc(-c2nc(C#N)c(NCc3ccncc3)o2)cc1 4.14 µM
COc1ccc(-c2nc(C#N)c(NCCc3ccccc3)o2)cc1 9.27 µM
COc1ccc(-c2nc(C#N)c(NCCCn3ccnc3)o2)cc1OC 16.5 µM
COc1ccc(-c2nc(C#N)c(NCCc3ccccc3)o2)cc1OC 2.93 µM
CCC(=O)Nc1cccc(OCc2cc(=O)n3cc(C)ccc3n2)c1 6.56 µM
O=C(Nc1ccc2c(c1)OCCO2)c1cnc2n(c1=O)CCS2 1.47 µM
Cc1csc2ncc(C(=O)Nc3ccc4c(c3)OCCO4)c(=O)n12 0.208 µM
COc1cccc(-c2noc(-c3ccoc3C)n2)c1 6.56 µM
COc1ccc(-c2noc(-c3ccoc3C)n2)cc1 2.07 µM
Cc1ccc(NC(=O)Nc2ncnc3nc[nH]c23)cc1 2.93 µM
CCc1ccc(/C=N/Nc2ncnc3nc[nH]c23)cc1 0.656 µM
Cc1ccc(/C=N/Nc2nnc(Cl)c3ccccc23)cc1 0.414 µM
Cc1ccc(/C=N/Nc2ncnc3nc[nH]c23)cc1 0.826 µM
Cc1cccc(/C=N/NC(=O)c2ccc(Br)cc2)c1 18.5 µM
COc1ccc(NC(=S)NNC(=O)c2cccs2)cc1 7.36 µM
CCN(CC)c1ccc(NC(=S)NC(=O)c2cccs2)cc1 2.33 µM
O=C(NNC(=S)Nc1ccccc1)c1cccs1 2.07 µM
CCc1ccccc1Nc1ncnc2c1cnn2-c1ccc(Cl)cc1 6.56 µM
CCOc1ccccc1Nc1ncnc2c1cnn2-c1ccc(C)cc1 5.21 µM
Cc1ccc(-n2ncc3c(Nc4cccc(C)c4C)ncnc32)cc1 2.07 µM
COc1nc(C)ccc1-c1noc(-c2cccs2)n1 1.85 µM
COc1nc(-c2ccccc2)ccc1-c1noc(C)n1 7.36 µM
COc1ccccc1-c1nc(-c2ccc(C)nc2OC)no1 3.29 µM
CCOc1ccccc1-c1nc(-c2ccc(C)nc2OC)no1 3.69 µM
CCOc1ccc(-c2nc(-c3ccccc3C)no2)cc1 0.826 µM
O=C(/C=C/c1c(F)cccc1Cl)Nc1ncccn1 3.29 µM
O=C(/C=C/c1c(F)cccc1Cl)Nc1nc2ccccc2[nH]1 5.21 µM
NC(=O)c1ccccc1NC(=O)/C=C/c1c(Cl)cccc1Cl 2.93 µM
S=C(Nc1ccc2[nH]ccc2c1)NC1CCCCC1 4.14 µM
Cc1cccn2cc(-c3c[nH]c4ccccc34)nc12 13.1 µM
O=C(c1cc(COc2ccc(F)cc2Cl)on1)N1CCCCCC1 4.14 µM
O=C(c1cc(COc2ccc(F)cc2F)on1)N1CCSCC1 5.85 µM
O=C(c1cc(COc2ccc(F)cc2Cl)on1)N1CCSCC1 6.56 µM
O=C(c1cc(COc2ccc(F)cc2F)on1)N1CCOCC1 14.7 µM
O=C(c1cc(COc2c(F)cccc2F)on1)N1CCCCCC1 7.36 µM
Cc1ccc(C)c(N2CCN(c3cnn(-c4nc5ccccc5s4)c(=O)c3Cl)CC2)c1 0.927 µM
O=c1c(Cl)c(N2CCN(c3ccc(F)cc3)CC2)cnn1-c1nc2ccccc2s1 3.29 µM
O=C(/C=C/c1ccccc1)NC1CC2CCC1C2 (stereo unspecified) 7.36 µM
Cc1cc(-c2ccc(N3CCOCC3)cc2)nc2ccccc12 3.29 µM
